The structures appear in SMILES notation. The whole screen tested about 69,000 compounds, of which about 8,600 (12%) showed an effect of 50% or more. For the sample, strong results were picked, then their nearest neighbours and some compounds at random.

For this experiment, the system named is Plasmodium berghei. Kind of experiment: Screen against P. berghei liver stage (PbLuc), transformed with Luciferase, at 10uM. The class given is functional, HepG2. The conditions noted are these: tested at 10 uM.
Turning to `COc1ccc(CN2C[C@H]3CN(Cc4ccncc4)C(=O)[C@H]3C2)cc1`, the INHIBITION is recorded as 22.3%.

Take `COc1cc(F)c(NC(=O)N(C)Cc2cc(C)on2)cc1F`: the INHIBITION is reported as 52.6%.

Take `Cc1c(C(=O)NC2=NCCS2)cnn1-c1ccc(Br)cc1`: the INHIBITION came out at -156%.

As for `CCc1cc(NCC(O)CN2CCCCC2)n2ncnc2n1` (stereo not drawn), the INHIBITION is listed as -0.79%.

As for `O=C(CCCN1CCCCC1)NC(C(=O)O)c1ccc(Cl)cc1` (stereo not drawn), the INHIBITION is recorded as 6.11%.

As for `Cc1noc(C2CCN(Cn3cc(Br)cn3)CC2)n1`, the INHIBITION was found to be -47%.

Regarding `CC(C)N(C)C(=O)CN1C(=O)OC[C@@H]1c1ccccc1`, the INHIBITION is 58.2%.

Take `CCc1ccc(CN2CCCn3c(nc(Cn4ccnc4)cc3=O)C2)o1`: the INHIBITION came out at -2.17%.

As to `O=C(Nc1cccc(Cl)c1)c1nn(C2CCS(=O)(=O)C2)c2c1CCCC2` (stereo not drawn), the INHIBITION is given as 79.8%.

`Cc1nn(C)c(C)c1CCC(=O)N1CCCC(n2cccn2)C1` (stereo not drawn): the INHIBITION is listed as 16.9%.

Regarding `CN(Cc1cccc(C#N)c1)C(=O)C1CC(c2cccc(F)c2)=NO1` (stereo not drawn), the INHIBITION came out at 8.38%.

Consider `Cc1cc(=O)n(CC(=O)NCCC(C)C)c(-c2cccc(Cl)c2)n1`, for which the INHIBITION amounted to 48.5%.

On to `CO[C@H]1CCN(C(=O)c2ccc3oc(C)cc3c2)C[C@@]12CCCO2`, for which the INHIBITION was found to be 45.6%.

For `CN(Cc1noc(C2CC2)n1)C1CCN(Cc2ccc(F)c(F)c2)C1` (stereo not drawn), the INHIBITION amounted to -19.945%.

`NC(=O)C1CCN(c2nc3nccc(-c4ccncc4)c3c(=O)[nH]2)CC1`: the INHIBITION was determined as 41.6%.

On to `CCC(C)(CC(=O)O)NC(=O)Cc1ccccc1F` (stereo not drawn), for which the INHIBITION amounted to 64.2%.

With `Cn1cccc1C(=O)NC[C@H]1C[C@@H]2CN(C(=O)c3ccco3)C[C@@H]2O1`, the INHIBITION is listed as 7.7%.

Regarding `Nc1cc2c(nn1)CCN(C(=O)c1cccc3c1OCO3)C2`, the INHIBITION came to -16%.

For `CCCn1c(=O)n(CCC(=O)N(C)Cc2ccc(C)o2)c2ccccc21`, the INHIBITION was 83.2%.

In the case of `Cc1ccsc1[C@@H]1CCN(C(=O)CCc2nc3ccccc3[nH]2)C[C@H]1O`, the INHIBITION is on record as -27.5%.

With `CCC[C@H]1CN(c2cncc(C(=O)N3CCCCC3)n2)C[C@@H]1N(C)C`, the INHIBITION was -12.2%.

On to `COCc1cnc2n1CCN(C(=O)c1ocnc1C)C2C` (stereo not drawn), for which the INHIBITION is on record as 20.5%.

Turning to `Cc1cc(C)n(C2CCN(c3ncnc4c3CCNCC4)C2)n1` (stereo not drawn), the INHIBITION is on record as 42.1%.

As for `Cc1ccc(C(=O)N(C2CC2)C2CC(=O)NC2=O)cc1F` (stereo not drawn), the INHIBITION was 50.3%.

`CCC1=N[C@@]2(CC[C@@H]3CN(C(=O)NCc4ccccc4)C[C@@H]32)C(=O)N1C`: the INHIBITION amounted to 25%.

As to `O=C(O)c1ccc(S(=O)(=O)Nc2ccccc2CC(F)(F)F)c(F)c1`, the INHIBITION was found to be 53.3%.

Turning to `COc1cc(-c2nc3c([nH]2)CCCNC3=O)ccc1O`, the INHIBITION was -53%.

For `COc1ccc(C(N)=O)cc1NCc1nc(-c2cccs2)oc1C`, the INHIBITION turned out to be 68%.

As to `COCCCC1CCCN(Cc2c(C)ccc3ncccc23)C1` (stereo not drawn), the INHIBITION came to 5.41%.

For the molecule `Cc1ccc(N2CCC3(CCN(C(=O)N(C)C)CC3)CC2)nn1`, the INHIBITION is 35.4%.

With `CCC(=O)Nc1ccc(C(C)NC(=O)COC)cc1` (stereo not drawn), the INHIBITION is on record as -68%.

With `CNC(=O)[C@H]1C[C@@H]2CN(C(=O)c3ccc(C)nc3)C[C@@H]2N1C(C)C`, the INHIBITION was determined as 11.3%.

With `N#Cc1cccc(CN2CC[C@@H]3[C@@H]2CC(=O)N3Cc2ccncc2)c1`, the INHIBITION amounted to 29.9%.

On to `O=C(NC1CCC1)[C@@H]1C[C@@H]2CCN(Cc3ccncc3)C[C@H]2O1`, for which the INHIBITION is listed as 32.7%.

In the case of `Cc1nn(C)c2cnn(Cc3ccc(C(=O)NCC4CC4)o3)c12`, the INHIBITION came out at 38.3%.

`O=C([C@H]1CCCO1)N1CC[C@H](O)[C@@H]1Cc1cccnc1`: the INHIBITION turned out to be 39.4%.

On to `COc1ccc(CNC(=O)N2CCc3sccc3C2)cc1O`, for which the INHIBITION is given as -45%.

Take `O=C(C1CCN(Cc2nc(-c3ccco3)no2)CC1)N1CCCC1`: the INHIBITION was 25.1%.

`CS(=O)(=O)NCCN1CCSCC1c1ccc(Cl)cc1` (stereo not drawn): the INHIBITION is -3.39%.

As to `Cc1ccc(NC(=O)NCCc2ccncc2C)c(N(C)C)n1`, the INHIBITION was found to be -0.554%.

With `CCc1nc(CN2CCCN(c3nccs3)CC2)no1`, the INHIBITION is listed as 22.5%.

Take `Cn1cnnc1C1CCCN(C(=O)c2cc(Cl)c(Cl)n2C)C1` (stereo not drawn): the INHIBITION stood at -10.1%.

In the case of `Cc1nccn1-c1nccnc1C1CCCN(C2CCCC2)C1` (stereo not drawn), the INHIBITION is on record as 59.45%.

With `Cn1cccc1C(=O)N1CCCC2(CCN(CCN3CCCC3)C2=O)C1` (stereo not drawn), the INHIBITION turned out to be -14.9%.

Regarding `CN(Cc1cccc(-n2cccn2)c1)c1cc(N2CCCC2)nc(N)n1`, the INHIBITION is recorded as 93.9%.

Take `O=C(NC[C@H]1OC[C@@H]2CCN(C3CCOCC3)C[C@@H]21)c1ccncc1`: the INHIBITION is listed as 36.2%.

For the molecule `Cn1cccc1C(=O)N1CCCCC1c1ccn2ccnc2n1` (stereo not drawn), the INHIBITION is reported as -11.7%.

On to `O=C([C@@H]1CCCO1)N1CCOCC2(CCN(Cc3cccnc3)C2)C1` (stereo partly drawn), for which the INHIBITION is reported as 40.3%.

For the molecule `OCc1cc(C2CCCN2c2ncccn2)n[nH]1` (stereo not drawn), the INHIBITION is listed as 12.27%.

Take `CCCc1n[nH]c(C2CN(C(=O)CCn3nc(C)cc3C)CCO2)n1` (stereo not drawn): the INHIBITION was 34.6%.

Regarding `CCc1cnc(CNc2cccc3c2CCN(S(=O)(=O)CC)C3)o1`, the INHIBITION is 39.6%.

Consider `CCN1CCN(CCNC(=O)c2ccn(-c3ccc(F)cc3)n2)CC1`, for which the INHIBITION was 60.2%.

As to `Cc1occc1C(=O)N1CCc2c(COCC3CC3)cncc2C1`, the INHIBITION is 27.9%.

For the origin of these results see ChEMBL document CHEMBL4513216, “Probing the Open Global Health Chemical Diversity Library for Multistage-Active Starting Points for Next-Generation Antimalarials” (ACS Infect Dis, 2020).
